According to ChEMBL document CHEMBL3988442, “University of Dundee, Small-Polar-MMV Screening Library” (2021):
The whole screen tested about 38,000 compounds, of which about 1,200 (3.2%) showed an effect of 50% or more. The median lay at about -58%. The sample holds strong results, similar compounds and a random draw of the others, so the mix is not that of the screen.

tested on: Plasmodium falciparum; experiment: Calibr Malaria Delayed Death Assay SOP; assay type: functional, organism-based; set-up: scale not given: in the data most compounds retested in dose-response had high values; conditions: concentration 4.99e-06 (unit not given; other assays of the set use mol/L)

Row | SMILES | Percent Effect [%]
1 | CC(=O)N1CCN(c2nc(C(F)(F)F)nc3sc(C)c(C)c23)CC1 | -31.05
2 | O=C(O)C(F)(F)F.O=C(c1ccco1)N1C[C@H]2CCCN(Cc3ccc(F)cc3)[C@H]2C1 | -36.52
3 | O=C(CCNCc1cccc2c1OCCCO2)NC1CCCC1 | 12.04
4 | Cc1cccc(CN2C(=O)C[C@H]3[C@@H]2CCN3Cc2ccccn2)n1.O=C(O)C(F)(F)F.O=C(O)C(F)(F)F.O=C(O)C(F)(F)F | -25.52
5 | CC1CCN(CCNC(=O)c2ccn(-c3ccccc3)n2)CC1 | 21.68
6 | CO[C@H]1CCN(c2ncccn2)[C@H]1Cc1ccccc1 | -101.2
7 | CCC1CN(C(=O)c2ccccc2C(C)=O)CCN1C(C)C (configuration not stated) | -70.36
8 | CC(NCc1ccc(OCC(N)=O)cc1)c1ccc(Cl)c(Cl)c1.Cl (configuration not stated) | 2.26
9 | CC(C)c1ccc(NC(=O)c2ncc(C(N)=O)cc2Cl)cc1 | -172.5
10 | CN1CC(c2ccccc2)CC2(CCN(Cc3ncc[nH]3)CC2)C1 (configuration not stated) | 82.67
11 | Cc1cc(C(=O)NCc2cccnc2N2CCc3ccccc3C2)[nH]n1 | -34.77
12 | O=C(c1scc2c1OCCO2)N1CCOC(CCc2ccccc2)C1 (configuration not stated) | 88.31
13 | COc1ccccc1CCN(C)Cc1nc(N)nc(N(C)C)n1 | 69.03
14 | CNc1oc(-c2ccc(S(=O)(=O)N(C)C)o2)nc1C#N | -61.71
15 | Cc1nc(CN2CCC23CCN(Cc2ccoc2)CC3)cs1 | 35.85
16 | COc1ncc(C2(O)CCN(Cc3cc(F)ccc3F)CC2)c(OC)n1.Cl | -42.34
17 | O=c1c(NCc2ccccn2)c(NCC(O)CN2CCOCC2)c1=O (configuration not stated) | -115.3
18 | Cc1cc(NC(=O)NC2CCN(C(C)C)CC2)c2ncccc2c1 | 79.09
19 | CCN1CCC2(CC1)CC(COC)N(Cc1csc(C)n1)C2.O=C(O)C(F)(F)F.O=C(O)C(F)(F)F (configuration not stated) | -25.47
20 | Cc1cnn(CC2CCCN2C(=O)c2n[nH]c3ccccc23)c1 (configuration not stated) | -56.22
21 | CCc1nc(C(=O)N(CC)CC(=O)Nc2cc(Cl)ccc2C)c[nH]1 | -127.3
22 | Cc1ccc(CN(Cc2ccncc2)C2CCN(C)CC2)s1 | 33.34
23 | O=C(c1cccc(Cl)c1Cl)N1CCN(CC(O)Cn2cccn2)CC1 (configuration not stated) | -16.31

Row | SMILES | Percent Effect [%]
24 | O=C(NC1CCS(=O)(=O)C1)c1cc(Sc2ncccn2)ccn1 (configuration not stated) | -115.2
25 | Cc1noc(C)c1CN1CCC2(CCN(Cc3cccc(F)c3)CC2)C1.O=C(O)C(F)(F)F.O=C(O)C(F)(F)F | 66.34
26 | CCCn1nnc(NCc2cc(Br)cc(Br)c2OC)n1 | -108.1
27 | COCCN1CCC(CNCc2c[nH]nc2C(C)(C)C)CC1 | -136.4
28 | Cc1n[nH]c(C)c1CNCC(O)c1ccc(F)c(F)c1 (configuration not stated) | 14.72
29 | COCCn1cnc2ccc(NC(=O)CCCn3cccn3)cc2c1=O | -21.82
30 | O=C(O)C(F)(F)F.O=C(O)C(F)(F)F.c1cnc(N2CCCC3(CCN(c4ncccn4)C3)C2)nc1 (configuration not stated) | -228.4
31 | O=C(NC[C@H]1CCCC[C@H]1O)c1ccc2nc(-c3ccco3)[nH]c2c1 | -121.1
32 | CC(C)Oc1ncnc2c1CCN(Cc1ccoc1)CC2.O=C(O)C(F)(F)F | 29.43
33 | O=C(C[C@@H]1COC[C@H]2CN(Cc3cccnc3)C[C@@H]12)N1CCCC1.O=C(O)C(F)(F)F.O=C(O)C(F)(F)F | -138.8
34 | c1cc(CN2CCOCC3(CCN(C4CCOCC4)C3)C2)ccn1 (configuration not stated) | -42.35
35 | Cc1noc(CN(C)C2CCCN(Cc3noc(C4CC4)n3)C2)n1 (configuration not stated) | -141.9
36 | COc1c(C(N)=O)cn(C)c1-c1nc2cc(NC(C)=O)ccc2n1C | -29.86
37 | CC(C)CCn1cc(C(=O)NC2CCS(=O)(=O)C2)c2ccccc2c1=O (configuration not stated) | -89.43
38 | CC(=O)Nc1ccc(CNc2cccc(CS(C)(=O)=O)c2)cc1 | -47.89
39 | Cc1ccc([C@]2(O)CC[C@H]3CN(Cc4ccc(Cl)cc4Cl)C[C@H]32)nc1 | 64.98
40 | CCn1ccnc1C1CCN(Cc2cccc(C)n2)CC1 | -98.55
41 | CC1CCN(C(=O)C2CCN(c3ccc(Cl)cc3C#N)CC2)CC1 | 59.54
42 | Fc1ccc(C2(CNC3=NCCCN3)CCC2)cc1.I | -5.202
43 | CC(C)[C@H](CO)Nc1nccc(-c2c[nH]nc2-c2ccncc2)n1 | 83.09
44 | Cc1cc(C)n(CC(C)NC(=O)C2(c3ccc(F)cc3)CC2)n1 (configuration not stated) | -52.55
45 | COc1ccc(CN2CCC(C(N)=O)CC2)cc1SC(F)(F)F | 63.84
46 | O=C(CNc1cc(-n2cnnn2)ccc1F)Nc1ccccc1Cl | -49.6

Row | SMILES | Percent Effect [%]
47 | CCN(CC1CCCN(CCc2cccc(OC)c2)C1)C(=O)CSC (configuration not stated) | 19.02
48 | Cc1sc2nc(C(F)(F)F)nc(N3CCN(C)CC3)c2c1C | 10.88
49 | COc1cc2c(cc1CNC(=O)Cc1ccc(C)nc1)OC(C)C2 (configuration not stated) | -97.01
50 | CCO[C@H]1COC[C@@H]1NC(=O)CCc1nc(-c2ccccc2)no1 | -93.65
51 | CCN(CC)CCNC(=O)c1ccc(-n2ccc3ccccc32)s1 | 90.12
52 | O=C(C1CCOCC1)N1CCC2(CC1)CN(c1ccsc1)C(=O)CO2 | -132.3
53 | CNc1nc2c(s1)C(=O)CN(C(=O)NCCc1ccccc1)C2 | -35.41
54 | O=C(O)C(F)(F)F.O=C(O)C(F)(F)F.O=C(O)C(F)(F)F.c1coc(CN2CCC3(CC2)COCCN(CCN2CCCC2)C3)c1 | -114.4
55 | CCN1CCC(N2C[C@@H](C(=O)O)[C@H](c3cccc(OC)c3)C2)CC1 | -103.5
56 | CCOC(=O)CSc1nnc(C(N)CC(C)C)o1.Cl (configuration not stated) | -109.2
57 | CCN(CC)Cc1nnc2sc(-c3cc(C(C)C)[nH]n3)nn12 | -70.51
58 | COCCN1CCC2(CC1)CC(NCc1cncn1C)c1ccccc12.O=C(O)C(F)(F)F.O=C(O)C(F)(F)F (configuration not stated) | -24.3
59 | Cc1ccc(C(=O)Nc2nnc(C(C)C)s2)c(-n2cnnn2)c1C | -117.2
60 | O=C(c1ccc(F)c(F)c1)N1CCC[C@]2(C[C@@H](OCC3CC3)CO2)C1 | -0.7044
61 | CN1C(Cn2cccn2)C[C@@H]2CN(Cc3cccnc3)CC[C@@H]21.O=C(O)C(F)(F)F.O=C(O)C(F)(F)F.O=C(O)C(F)(F)F.O=C(O)C(F)(F)F (some centres not stated) | 11.1
62 | Cc1ccc(CN2CCCn3c(nc(Cn4ccnc4)cc3=O)C2)s1 | -9.733
63 | COc1ccc(C(NCc2cccc(C#N)c2)C2CC2)cc1 (configuration not stated) | 47.49
64 | CC(C)(C)c1noc(CCC(=O)N2CCN(Cc3ccc(Cl)s3)CC2)n1 | -118.6
65 | CC(NCC1CCN(CCO)CC1)c1ccc(F)c(Cl)c1 (configuration not stated) | 83.31
66 | CC(C)n1ccnc1C1CCN(Cc2ccc(Cl)c(F)c2)CC1 | 33.02
67 | CCOC(=O)N1CCc2ccccc2C12CCNCC2.Cl | 52.81
68 | COCC1(Nc2nc(C)nc3c2cnn3C)CCCC1 | -148.5
69 | CCCC1(CNCc2ncc[nH]2)CCC1 | 24.35

Row | SMILES | Percent Effect [%]
70 | CC1CCC(NS(=O)(=O)CC(=O)NCC2CCC2)CC1 (configuration not stated) | -74.87
71 | CCc1nc(CN2CCCC(N(C)Cc3cnc(C)cn3)C2)no1 (configuration not stated) | -35.57
72 | CC(CNC(=O)NCc1ccoc1)N1CCc2sccc2C1 (configuration not stated) | -8.458
73 | Cc1cccc(NC(=O)[C@@H]2CCCN2Cc2nc(C)c(C)o2)n1 | -28.43
74 | Cc1[nH]c(=O)[nH]c(=O)c1CN1CCCC(CCc2ccc(F)c(F)c2)C1 (configuration not stated) | -43.91
75 | CCOC(=O)C(C)NC(=O)N1CCN(c2nc3ccccc3n2C)CC1 (configuration not stated) | -114
76 | CN1CCC2(CC1)OC(C(=O)NCc1cccnc1)Cn1ccnc12 (configuration not stated) | -146
77 | OCCN1CCC(CNCc2cn(-c3ccccc3)nn2)CC1 | -75.43
78 | Cc1cc(CN2CCC(C3CCN(Cc4cccnc4)CC3)C2)[nH]n1 (configuration not stated) | 8.003
79 | CCOCC1CN(C(=O)Cc2ccccn2)Cc2cnn(CC)c21 (configuration not stated) | -151.3
80 | COc1ccc(C[C@@H]2CC[C@H](CN(C)C3CCN(C)CC3)O2)cc1 | 49.48
81 | c1cnc(N2CCC3(COCc4cnc(N5CCOCC5)nc43)C2)nc1 (configuration not stated) | -59.23
82 | OCCN1CCC(F)(F)C2(CCN(c3cccnc3)C2)C1 (configuration not stated) | -53.32
83 | Cc1nn(Cn2ccc(C(=O)N3CCOCC3)n2)c(C)c1Cl | -94.44
84 | N[C@H]1CN(C(=O)c2ccc3[nH]c(CO)nc3c2)C[C@@H]1c1ccccc1 | -84.77
85 | CN(C)c1ncc(CNC(=O)Nc2ccc(C(F)(F)F)cc2)n1C | 68.14
86 | O=C(CCNCc1cccc(O)c1)N1CCc2sccc2C1 | 50.25
87 | Cc1nc(CN2CCC3(CCCN(Cc4ccncc4)C3)C2=O)cs1.O=C(O)C(F)(F)F.O=C(O)C(F)(F)F.O=C(O)C(F)(F)F (configuration not stated) | -86.96
88 | CN[C@@H](C)C(=O)N(Cc1cccc(C)c1)Cc1ccccc1OC | 83.47
89 | CCCc1nc(N2CCCC(C)C2)c2c(n1)c(C)nn2CC (configuration not stated) | -54.34
90 | CC(c1ccc(S(C)(=O)=O)cc1)N(C)C(=O)c1ccccc1I (configuration not stated) | -43.05
91 | COc1cccc(CNCc2ccccc2Cl)c1O | 76.29
92 | CN(C)C(=O)CCc1cncc(C2CCCN2Cc2ccccn2)n1 (configuration not stated) | -28.93
